This is a sample that favours compounds with a hit; in the whole collection about 4% have one here.
Peg3 promoter: inhibitors of Peg3 promoter; HeLa PEG-Prom luciferase reporter, luminescence, overnight; inhibition, % at 20 µM; 360,000 tested, 1.7% active;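 active = inhibition of at least 50% at 20 µM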
CF NFkB block: blocks PAF-induced NF-kB reporter in cystic fibrosis cells; KKLEB NF-kB-GFP reporter, GFP fluorescence overnight; inhibition, % at 5 µM; 360,000 tested, 0.86% active;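 active = at least 50% inhibition at 5 µM, scaled per plate between neutral and stimulator controls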;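 note: PAF is a Pseudomonas aeruginosa culture filtrate used as stimulus; plate controls were PAF-stimulated DMSO wells for no effect and unstimulated DMSO wells for full effect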
TROY signal inh: inhibitors of TROY-dependent NF-kB signaling | Q293 LMP1-TROYcd NF-kB luciferase reporter, 4 h | inhibition, % at 10 µM | 360,000 tested, 0.98% active;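 active = compounds whose plate-normalised and pattern-corrected inhibition of the luciferase reporter signal at the single screening dose is 50% or more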
KKLEB cytotox: CF airway cell cytotoxicity counter-screen; KKLEB CF airway cells viability, ATPlite luminescence, overnight; hits give low values; cells stimulated with P. aeruginosa culture filtrate; 360,000 tested, 0.36% active; activity change (cytotoxicity), % at 5 µM;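 active = corrected activity change at or below -50% at 5 µM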
HIF-2a block: blocks HIF-2a reporter activity; inhibition, % at 18.8 µM; 360,000 tested, 0.72% active; 786-0 RCC cells HIF-2a reporter, luciferase luminescence, overnight;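 active = inhibition of the luminescence signal of 40% or more relative to plate controls, in a single-dose primary screen at 18.75 µM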
TWEAK Fn14 block: TWEAK-Fn14 signaling inhibition. TWEAK-stimulated Fn14 reporter cells, luciferase luminescence, 8 h. inhibition, % at 10 µM. 360,000 tested, 2% active. AID 1159606; in the data active = inhibition above about 50%
An asterisk follows results filed as active; . = not tested or not shown.

SMILES	Peg3 promoter	CF NFkB block	TROY signal inh	KKLEB cytotox	HIF-2a block	TWEAK Fn14 block
COc1ccc(NC(=O)CN2C(=O)NC3(CCCCC3C)C2=O)cc1OC (stereo not given)	-9	3	-13	17	-1	-6
N#Cc1nc(-c2ccc(OCc3ccc(Cl)cc3)cc2)oc1N1CCOCC1	56*	-5	0	-7	-48	-44
Cc1ccc(OCc2nnc(SCC(=O)Nc3sc(C)c(C)c3C#N)n2C)cc1	-15	3	-16	-15	-1	52*
COC(=O)c1ccc(/C=C/C(=O)OCC(=O)Nc2sccc2C(N)=O)cc1	89*	30	45	0	6	68*
C[C@@H]1CN([C@H](C)CO)C(=O)CCCn2nncc2CO[C@H]1CN(C)C(=O)Nc1ccc(N2CCN(C)CC2)cc1	-7	-2	2	-3	5	5
CC1(C)Cc2c(c(N3CCOCC3)nc3sc4c(=O)[nH]cnc4c23)CS1	9	35	2	-14	7	-16
Cc1ccc(-c2cc(C(=O)Nc3sc4c(c3C(=O)NCc3ccco3)CCC4)[nH]n2)c(O)c1	35	15	-8	-22	16	-6
CC(=O)c1c(C)[nH]c(C(=O)Nc2nc(-c3ccc(Cl)cc3)cs2)c1C	32	12	58*	-20	-10	68*
CCOC(=O)[C@]12CCCC=C1N(Cc1cccc3ccccc13)C(=O)[C@H](CC(=O)NCCCOC)C2	.	.	-5	.	12	-5
COc1ccccc1NC(=O)C1CCN(S(=O)(=O)c2ccc3c(c2)NC(=O)CO3)CC1	-11	-20	3	14	2	-5
CC1(Cc2ccc3ccccc3n2)C(=O)Nc2ccc(OC(F)(F)F)cc21 (stereo not given)	8	-15	-5	6	20	-5
O=C(COC(=O)c1ccccc1-n1cnnn1)c1ccccc1	7	-11	36	0	-88	30
C=CCc1cccc2cc(C(=O)Nc3ccc(CC(=O)O)cc3)c(=O)oc12	-40	6	-19	-6	64*	25
CCCCCCCCCCC[N+](C)(C)CC/C=C1/c2ccccc2Sc2ccc(Cl)cc21	108*	32	-63	-29	-24	-35
Cc1cccc(OCCOC(=O)CN2C(=O)NC3(CCCC3)C2=O)c1	-14	32	-24	-4	-4	-5
Cc1ccc(OCC(=O)c2cc(C)n(CC(F)(F)F)c2C)c([N+](=O)[O-])n1	-13	4	18	6	-37	23
CC1=C(C(=O)N(C(C)C)C(C)C)CC(CC(=O)NC(c2ccccc2)c2ccccc2)C(=O)N1CCCN1CCCC1=O (stereo not given)	4	-11	6	-9	15	-3
CC[C@@]1(C(=O)OC)N[C@H](CN(C)S(=O)(=O)c2ccc(C(F)(F)F)cc2)[C@@H]2C(=O)N(C)C(=O)[C@@H]21	-5	-30	17	18	-3	83*
COc1ccc(OCc2cc(C(=O)N(C)C3CCOC3)no2)c(Cl)c1 (stereo not given)	28	16	-58	-15	-88	-18
Cc1ccc(S(=O)(=O)N2C[C@H]3n4c(=O)ccc(=O)n4C[C@H](OC(=O)NCC4CCCCC4)[C@@]3(O)C2)cc1	94*	40	16	-7	11	61*
CCc1ccc(OCC(=O)c2c(O)c3ccccc3oc2=O)cc1	-2	23	59*	6	-12	16
Cc1ccc2nc(N3CCN(c4cccc(C)c4C)CC3)c3nnnn3c2c1	10	-5	2	3	3	26
CC(=O)/C(N=Nc1cc2c(cc1[N+](=O)[O-])OCCO2)=C(\C)O	8	-68	-4	-1	6	-36
COCCN(C(=O)Nc1ccc(OC)cc1)c1nc2ccccc2s1	-9	20	-27	-11	-92	-23
CCOC(=O)[C@]12CCC=C1N(Cc1ccc(Cl)cc1Cl)C(=O)[C@H](CC(=O)N1CCOCC1)C2	.	.	-5	.	8	11
SMILES	Peg3 promoter	CF NFkB block	TROY signal inh	KKLEB cytotox	HIF-2a block	TWEAK Fn14 block
Cc1ccc(C=NNC(=O)C(=O)Nc2ccc(Cl)c([N+](=O)[O-])c2)cc1	6	3	-11	-15	3	-8
CSc1nc(N2CCOCC2)c2c(c1C#N)CCCCC2	9	24	-2	-7	29	93*
COc1ccc2nc(Cl)cc(Cl)c2c1	-7	-1	-4	-9	14	-29
Cc1c(C(=O)NCc2ccc(Cl)c(Cl)c2)sc(=O)n1Cc1ccc(S(=O)(=O)N(C)C)cc1	36	-12	39	-17	-9	67*
COc1ccc2nc(NC(=O)c3cccc(-c4cc5ccccc5oc4=O)c3)sc2c1	99*	60*	-22	-54*	-95	-83
Cc1c(CCC(=O)O)c(=O)oc2cc(OCc3cccc(F)c3)ccc12	-22	1	-7	6	-52	-15
COc1cccc(OCC(O)CN2CCC(CN3C(=O)c4cccc5cccc(c45)C3=O)CC2)c1 (stereo not given)	19	7	21	-4	15	-44
COc1ccc(/C=C2/SC(=S)N(CCCC(=O)Nc3ccc(O)cc3)C2=O)cc1OC	26	9	17	-13	42*	25
Cn1c(SCC(=O)N/N=C/c2ccc([N+](=O)[O-])s2)nnc1-c1ccccc1	64*	-3	-9	-14	16	58*
COc1ccc(/C=C2\SC(=S)N(CCC(=O)N3CCCCC3CCO)C2=O)cc1 (stereo not given)	-4	6	11	5	58*	43
CC(=O)c1ccc(CC2SC(N)=NC2=O)cc1 (stereo not given)	-6	14	7	-6	17	8
NC(Cc1ccc(F)cc1)c1csc(Nc2ccc(C(=O)c3ccccc3)cc2)n1 (stereo not given)	91*	41	36	-38	-7	33
CC(C)(C)N1CC(C(=O)Nc2ccc(C#N)cc2)CC1=O (stereo not given)	0	-15	20	1	15	4
O=c1oc2ccccc2cc1-c1ccccc1	-180	-6	-64	6	-220	-13
CC(/C=C1\SC(=S)N(c2ccc(C(=O)O)cc2)C1=O)=C\c1ccccc1	17	-10	45	1	51*	58*
O=C(N=Nc1c(O)[nH]c2ccccc12)Nc1ccccc1	-341	11	-39	-9	-267	-19
CC1CCCCC1NC(=O)COC(=O)c1ccc2c(c1)OCCO2 (stereo not given)	-11	0	8	-8	8	3
C=CCN(C(=O)CSc1nc2c(sc3ccccc32)c(=O)n1CCN(CC)CC)c1ccccc1	64*	11	-13	-13	-8	-17
C#CC1(O)CCC2C3CCC4=Cc5oncc5CC4(C)C3CCC21C (stereo not given)	34	19	31	-5	14	-33
COc1ccc(S(=O)(=O)N2CCC3(CC2)OCCN3S(=O)(=O)c2cccs2)cc1OC	-5	13	17	-7	16	-7
Cc1cc(C)cc(S(=O)(=O)c2cn(C)c3cc(N4CCN(C)CC4)c(F)cc3c2=O)c1	100*	6	5	-7	1	-8
